Unmarked numbers belong to inactive results. Records with an inconclusive call do not appear. Calls of active or inactive are those of the source. Unless noted, calls follow the shape of the dose curve; as a rule, active = well fitted curve in the direction sought with a large enough effect in the repeat runs; inconclusive = weak or mixed curves; inactive = no such curve, though single readings can be large; an effect the other way counts as inactive or inconclusive.

This passage reports outcome, Potency and max activation results from PubChem BioAssay (Tox21).

Experiment [1] has as its target Progesterone receptor (Homo sapiens) (UniProt P06401). The experiment can be described thus: qHTS assay to identify small molecule agonists of the progesterone receptor (PR) signaling pathway (AID 1346784; calls by dose curve; also: nearly all actives have a fitted effect of over 30% in size). In outline: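 Beta-lactamase reporter read-out: after 16 hr compound treatment at 37C and a further 2 hr at room temperature with LiveBLAzer B/G FRET substrate, fluorescence was measured in PR-UAS-bla HEK 293T cells grown in 2% charcoal-stripped serum.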

Experiment [2] can be described thus: qHTS assay to identify small molecule antagonists of the progesterone receptor (PR) signaling pathway - cell viability counter screen (AID 1346798). Also: nearly all actives have a fitted effect of over 50% in size. Also: potency is read from the fitted curve at half-maximal effect. In outline: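 HEK293T PR-UAS-bla, 2% charcoal-stripped FBS; 4 hr pre-plate; cpd + R5020, 16 h 37C; LiveBLAzer read first; then CellTiter-Glo 30 min RT, luminescence.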
A general note: Quantitative high-throughput screening tests each substance at several concentrations.

Experiment [3] in a line: qHTS assay to identify small molecule agonists of the TGF-beta/Smad signaling pathway - cell viability counter screen (AID 1346829). Also: top concentration of the series differs between compounds; nearly all actives have a fitted effect of over 45% in size. The essentials: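 Tox21 qHTS format: SBE-bla HEK 293T cells treated with DMSO-dissolved compounds for 5 hr; CellTiter-Glo luminescence after 30 min at room temperature.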
Experiment [4] in a line: qHTS assay to identify small molecule agonists of the TGF-beta/Smad signaling pathway (AID 1346859; active = well fitted activation curve with a large enough effect in the signal ratio in the repeat runs, not every such curve was filed as active; the % refers to the signal ratio; also: series mostly up to about 77 µM). In outline:
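SBE-bla HEK 293T, 4,000 cells/well, plated o/n; cpd in DMSO, 5 hr, 37 C/5% CO2; B/G FRET substrate 2 hr RT; ex 405, em 460/530 nm.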

Experiment [5] can be described thus: Human pregnane X receptor (PXR) small molecule agonists, qHTS cell viability counter screen (AID 1346977). Also: nearly all actives have a fitted effect of over 50% in size. Also: potency is read from the fitted curve at half-maximal effect. In outline: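 PXR-Luc HepG2, 2,000 cells/well, 5% charcoal-stripped FBS; 5hr settle; cpd 24hr, 37C/5% CO2; CellTiter-Fluor at 23hr, read 1hr later (fluorescence).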
A short description of experiment [6]: Caspase-3/7 induction in HepG2 cells by small molecules, qHTS assay (AID 1346978). Also: nearly all actives have a fitted effect of over 15% in size. The essentials:
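Wild-type HepG2 cells (2,000/well) were settled 5 h at 37 C, 5% CO2, then exposed to compounds in DMSO for 17 h. Caspase-3/7 activity was read by luminescence 30 min after adding Caspase-Glo 3/7 reagent at room temperature.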

The nature of experiment [7]: Caspase-3/7 induction in CHO-K1 cells by small molecules, qHTS cell viability counter screen (AID 1346979). Also: nearly all actives have a fitted effect of over 35% in size. Also: potency is read from the fitted curve at half-maximal effect. In outline:
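Cells (CHO-K1, wild type) are plated at 1,500 per well and incubated 5hr. Test compounds in DMSO are then pinned in, followed by 16hr at 37C and 5% CO2. Viability is read by CellTiter-Fluor fluorescence after 1hr.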

Experiment [8] is described as follows: Caspase-3/7 induction in CHO-K1 cells by small molecules, qHTS assay (AID 1346980). Also: nearly all actives have a fitted effect of over 15% in size. The essentials:
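Wild-type cells were seeded at 1,500 per well and settled 5 hr at 37 C, 5% CO2, then exposed to DMSO-dissolved compounds for 17 hr. Caspase-Glo 3/7 reagent was added, and luminescence was read after 30min at room temperature.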

Experiment [9] can be described thus: Caspase-3/7 induction in HepG2 cells by small molecules, qHTS cell viability counter screen (AID 1346981). Also: series mostly up to about 92 µM; nearly all actives have a fitted effect of over 30% in size. In outline:
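The parent HepG2 line is plated at 2,000 cells per well and rested 5 hr before compound pinning from DMSO stocks. Following a 16-hr treatment at 37 C, a fluorogenic live-cell substrate (CellTiter-Fluor) reports viability after 1 hr.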

Experiment [10] has as its target Nuclear receptor subfamily 1 group I member 2 (Homo sapiens) (UniProt O75469). The experiment can be described thus: Human pregnane X receptor (PXR) small molecule agonists, qHTS assay (AID 1346982). Also: nearly all actives have a fitted effect of over 35% in size. Also: potency is read from the fitted curve at half-maximal effect. The essentials:
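After plating in 5% charcoal-stripped FBS and a 5 hr rest, PXR-Luc HepG2 cells received compounds in DMSO. Following 24 hr at 37 C, ONE-Glo was added and light output read.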

Experiment [11] concerns the target Cytochrome P450 2D6 (Homo sapiens) (UniProt P10635). Nature of the experiment: Cytochrome P450 Family 2 Subfamily D Member 6 (CYP2D6) small molecule antagonists: luciferase reporter qHTS assay (AID 1671196). Also: nearly all actives have a fitted effect of over 50% in size. Also: potency is read from the fitted curve at half-maximal effect. In outline: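 Quantitative HTS of Tox21 chemicals against CYP2D6 using a luminescent proluciferin substrate. After NADPH addition, 1 h room-temperature reaction; luminescence recorded 20 min post detection reagent.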
On the technique in general: A reporter such as luciferase makes a cellular process visible.

Experiment [12] has as its target Progesterone receptor (Homo sapiens) (UniProt P06401). Nature of the experiment: qHTS assay to identify small molecule antagonists of the progesterone receptor (PR) signaling pathway (AID 1346795; active = well fitted inhibition curve with a large enough effect in the signal ratio in the repeat runs, not every such curve was filed as active; the % refers to the signal ratio; also: potency is read from the fitted curve at half-maximal effect). In outline:
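Read-out is fluorescence from the LiveBLAzer B/G FRET substrate, cleaved by a UAS-controlled beta-lactamase in PR-UAS-bla HEK293T cells after 16 hr exposure to compound plus 1 nM promegestone (final), followed by 2 hr at room temperature.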

The target in experiment [13] is Nuclear receptor subfamily 1 group I member 2 (Rattus norvegicus) (UniProt Q9R1A7). Nature of the experiment: Rat pregnane X receptor (rPXR) activation by small molecules, qHTS assay (AID 1346983). Also: nearly all actives have a fitted effect of over 20% in size. To be noted: rPXR luciferase reporter cells, One-Glo luminescence, 24 h; max activation: hits give high values. In outline:
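Cell-based rPXR luciferase reporter assay, 2,000 cells per well, rested 5hr at 37 C before compound addition in DMSO, then 24 hr at 37 C. One-Glo reagent was added and luminescence read after 30 min at room temperature.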

In experiment [14] the target is Nuclear receptor subfamily 1 group I member 2 (Homo sapiens) (UniProt O75469). Nature of the experiment: CYP3A4 induction through human pregnane X receptor (PXR) by small molecules, qHTS assay (AID 1346984). Also: nearly all actives have a fitted effect of over 40% in size. Also: potency is read from the fitted curve at half-maximal effect. The essentials:
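Human PXR activation is tracked via CYP3A4 promoter-luciferase in DPX-2 (HepG2) cells. Compounds treat cells for 24hr at 37C, and luminescence is read after One-Glo.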

The target is the same in experiment [15]. The experiment can be described thus: Human pregnane X receptor (PXR) activation by small molecules, qHTS assay (AID 1346985). Also: nearly all actives have a fitted effect of over 40% in size. The essentials:
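DPX-2 cells (HepG2 co-transfected with a PXR response element and a CYP3A4-promoter luciferase construct) were seeded at 2,000 per well, rested 5 hr at 37C, then exposed to DMSO-dissolved compounds for 24 hr. Activation was read as luciferase luminescence.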

The target of experiment [16] is Cytochrome P450 2C19 (Homo sapiens) (UniProt P33261). The experiment can be described thus: Cytochrome P450 Family 2 Subfamily C Member 19 (CYP2C19) small molecule antagonists: luciferase reporter qHTS assay (AID 1671197). Also: nearly all actives have a fitted effect of over 65% in size. Also: potency is read from the fitted curve at half-maximal effect. The essentials: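 Relative luminescence units recorded 20 min after the detection reagent stopped a 1 h, 37C CYP2C19 reaction on proluciferin substrate, which was started by NADPH regeneration following 10 min room-temperature compound preincubation; ketoconazole positive control.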

Experiment [17] is described as follows: qHTS assay to identify small molecule agonists of the progesterone receptor (PR) signaling pathway - cell viability counter screen (AID 1346799; calls by dose curve; also: nearly all actives have a fitted effect of over 45% in size; also: potency is read from the fitted curve at half-maximal effect). The essentials: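 Luminescence from CellTiter-Glo, added after the beta-lactamase FRET read in the same wells, gave cytotoxicity in PR-UAS-bla HEK293T cells treated with compounds for 16 hr at 37C.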
A short description of experiment [18]: qHTS assay to identify small molecule antagonists of the TGF-beta/Smad signaling pathway - cell viability counter screen (AID 1346824). Also: nearly all actives have a fitted effect of over 50% in size. In outline: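 SBE-bla HEK 293T cells were plated overnight at 37 C, then given compounds in DMSO plus TGF-beta1 (added as 0.25 ng/mL solution) for 5 hr. After the bla read, CellTiter-Glo was added to the same wells and luminescence read after 30 min at room temperature.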

Experiment [19] concerns the target Thyrotropin-releasing hormone receptor (Homo sapiens) (UniProt P34981). Nature of the experiment: qHTS assay to identify small molecule antagonists of the thyrotropin-releasing hormone receptor (TRHR) signaling pathway (AID 1346877; active = well fitted inhibition curve with a large enough effect in the repeat runs, not every such curve was filed as active; also: series mostly up to about 51 µM). In outline: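 Human TRHR in HEK293 cells; inhibition of the intracellular calcium rise triggered by 1 nM TRH was followed by fluorescence over 3 min. Compounds were run at 15 concentrations, three replicates each.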

Experiment [20] has the same target. The experiment can be described thus: qHTS assay to identify small molecule agonists of the thyrotropin-releasing hormone receptor (TRHR) signaling pathway (AID 1346891; calls by dose curve; also: series mostly up to about 58 µM). The essentials:
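Intracellular calcium rise, read as fluorescence every second for 3 min, served as the agonist signal in dye-loaded HEK293 cells expressing TRHR; each compound ran at 15 concentrations in triplicate.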
% is scaled to controls: 0 for no effect and ±100 for the full control effect.

Sequence of Cytochrome P450 2D6 (Homo sapiens) (P10635 whole entry, looked up): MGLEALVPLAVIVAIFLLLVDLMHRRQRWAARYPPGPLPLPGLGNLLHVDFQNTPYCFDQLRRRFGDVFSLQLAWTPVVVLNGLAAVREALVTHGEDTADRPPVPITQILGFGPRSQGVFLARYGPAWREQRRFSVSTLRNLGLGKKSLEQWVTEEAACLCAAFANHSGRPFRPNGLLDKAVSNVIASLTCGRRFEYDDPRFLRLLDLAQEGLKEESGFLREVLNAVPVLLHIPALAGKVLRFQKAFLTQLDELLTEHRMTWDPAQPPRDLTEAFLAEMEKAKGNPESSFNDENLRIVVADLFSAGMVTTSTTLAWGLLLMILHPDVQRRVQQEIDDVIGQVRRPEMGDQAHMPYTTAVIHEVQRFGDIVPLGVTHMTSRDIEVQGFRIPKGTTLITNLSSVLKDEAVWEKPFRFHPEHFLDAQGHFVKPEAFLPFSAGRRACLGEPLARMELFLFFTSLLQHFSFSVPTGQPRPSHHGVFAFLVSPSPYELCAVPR
Sequence of Progesterone receptor (Homo sapiens) (P06401 whole entry, looked up): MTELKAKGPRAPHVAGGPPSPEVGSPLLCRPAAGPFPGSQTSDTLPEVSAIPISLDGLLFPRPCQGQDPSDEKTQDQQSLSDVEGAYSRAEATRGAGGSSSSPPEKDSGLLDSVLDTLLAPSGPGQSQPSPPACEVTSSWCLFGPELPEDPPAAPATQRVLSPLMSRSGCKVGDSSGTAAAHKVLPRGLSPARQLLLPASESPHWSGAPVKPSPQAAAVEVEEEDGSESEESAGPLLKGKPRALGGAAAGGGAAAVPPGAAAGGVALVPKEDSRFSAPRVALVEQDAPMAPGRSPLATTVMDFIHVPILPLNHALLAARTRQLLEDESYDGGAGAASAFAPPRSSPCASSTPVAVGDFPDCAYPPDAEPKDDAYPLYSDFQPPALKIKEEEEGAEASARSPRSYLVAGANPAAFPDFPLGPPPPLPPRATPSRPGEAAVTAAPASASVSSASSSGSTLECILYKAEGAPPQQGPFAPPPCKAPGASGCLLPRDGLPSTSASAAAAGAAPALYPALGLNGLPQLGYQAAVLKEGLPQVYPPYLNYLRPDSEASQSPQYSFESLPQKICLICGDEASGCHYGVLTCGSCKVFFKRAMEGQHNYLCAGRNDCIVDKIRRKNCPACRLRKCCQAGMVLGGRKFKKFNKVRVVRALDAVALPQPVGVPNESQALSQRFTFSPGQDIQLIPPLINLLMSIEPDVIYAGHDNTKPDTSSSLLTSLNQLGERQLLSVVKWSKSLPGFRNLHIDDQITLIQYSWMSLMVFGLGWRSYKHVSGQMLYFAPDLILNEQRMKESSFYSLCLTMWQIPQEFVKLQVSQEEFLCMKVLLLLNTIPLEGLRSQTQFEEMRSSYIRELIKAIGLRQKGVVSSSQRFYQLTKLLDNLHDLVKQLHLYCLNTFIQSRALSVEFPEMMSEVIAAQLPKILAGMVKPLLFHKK
Sequence of Nuclear receptor subfamily 1 group I member 2 (Homo sapiens) (O75469 whole entry, looked up): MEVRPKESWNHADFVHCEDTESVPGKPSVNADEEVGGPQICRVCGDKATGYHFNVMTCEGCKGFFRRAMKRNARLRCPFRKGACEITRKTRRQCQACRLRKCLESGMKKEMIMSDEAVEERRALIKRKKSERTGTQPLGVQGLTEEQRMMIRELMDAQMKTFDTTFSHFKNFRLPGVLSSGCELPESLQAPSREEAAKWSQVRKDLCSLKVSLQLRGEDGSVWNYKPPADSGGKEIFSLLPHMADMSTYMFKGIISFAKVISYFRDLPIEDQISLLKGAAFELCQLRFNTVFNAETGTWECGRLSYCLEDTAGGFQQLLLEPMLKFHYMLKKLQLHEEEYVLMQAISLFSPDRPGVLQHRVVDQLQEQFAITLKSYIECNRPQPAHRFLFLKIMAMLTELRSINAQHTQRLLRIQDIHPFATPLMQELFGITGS
Sequence of Thyrotropin-releasing hormone receptor (Homo sapiens) (P34981 whole entry, looked up): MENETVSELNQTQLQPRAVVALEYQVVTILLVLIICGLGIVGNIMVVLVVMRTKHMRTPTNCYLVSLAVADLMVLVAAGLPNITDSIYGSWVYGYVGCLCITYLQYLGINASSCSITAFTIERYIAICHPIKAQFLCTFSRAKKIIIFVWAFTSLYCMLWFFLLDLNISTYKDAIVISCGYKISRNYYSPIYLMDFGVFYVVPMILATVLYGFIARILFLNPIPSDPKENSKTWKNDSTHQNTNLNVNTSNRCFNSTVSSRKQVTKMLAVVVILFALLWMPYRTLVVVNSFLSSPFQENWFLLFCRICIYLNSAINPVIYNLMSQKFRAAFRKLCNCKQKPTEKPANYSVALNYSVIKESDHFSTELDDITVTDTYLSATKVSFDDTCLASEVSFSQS
Sequence of Cytochrome P450 2C19 (Homo sapiens) (P33261 whole entry, looked up): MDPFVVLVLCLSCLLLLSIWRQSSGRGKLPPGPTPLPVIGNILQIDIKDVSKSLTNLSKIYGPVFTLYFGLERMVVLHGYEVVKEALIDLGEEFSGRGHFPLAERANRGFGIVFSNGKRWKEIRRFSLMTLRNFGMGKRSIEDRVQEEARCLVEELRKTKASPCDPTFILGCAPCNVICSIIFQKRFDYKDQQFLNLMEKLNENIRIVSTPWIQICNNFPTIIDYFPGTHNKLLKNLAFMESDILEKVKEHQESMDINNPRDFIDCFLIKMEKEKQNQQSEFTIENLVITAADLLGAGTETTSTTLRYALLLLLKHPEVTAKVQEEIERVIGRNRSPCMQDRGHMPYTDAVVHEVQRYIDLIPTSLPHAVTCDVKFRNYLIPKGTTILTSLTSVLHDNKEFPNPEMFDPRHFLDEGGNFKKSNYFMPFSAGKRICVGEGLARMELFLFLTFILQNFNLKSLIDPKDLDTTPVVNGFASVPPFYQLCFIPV
Sequence of Nuclear receptor subfamily 1 group I member 2 (Rattus norvegicus) (Q9R1A7 whole entry, looked up): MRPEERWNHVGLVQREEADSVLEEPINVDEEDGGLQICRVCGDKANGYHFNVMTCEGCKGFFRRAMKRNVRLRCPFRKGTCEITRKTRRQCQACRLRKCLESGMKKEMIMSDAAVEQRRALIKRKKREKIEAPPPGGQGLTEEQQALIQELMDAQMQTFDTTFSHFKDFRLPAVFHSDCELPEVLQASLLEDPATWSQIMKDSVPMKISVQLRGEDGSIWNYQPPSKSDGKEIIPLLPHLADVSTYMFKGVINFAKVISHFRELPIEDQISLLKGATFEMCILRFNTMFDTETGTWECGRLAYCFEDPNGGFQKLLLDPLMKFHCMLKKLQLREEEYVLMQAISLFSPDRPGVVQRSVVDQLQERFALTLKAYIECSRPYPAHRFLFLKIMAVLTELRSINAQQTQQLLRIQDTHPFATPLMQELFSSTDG

As to `OCC1CC2CC1C1CCC(CO)C21` (centres undefined), the call in experiment [1], in experiment [4] and in experiment [6] was inactive. Moreover, the Potency in experiment [2] is 27.3 µM (active). Also, the Potency entry in experiment [3], in experiment [5], in experiment [7], in experiment [8], in experiment [9] and in experiment [10] was “inactive” each time. For the same molecule, the Potency entry in experiment [11] is “inactive”.

`Cc1nc2ccccc2n1Cc1ccc(Cl)cc1`: the molecule was classed as inactive in experiment [1], in experiment [4] and in [6]. The Potency in experiment [12] is 13.3 µM (active); in [7], 7.5 µM (active); in [11], 15.5 µM (active); in [16], 3.09 µM (active). Besides, the Potency entry in experiment [3], in experiment [8], in experiment [9], in experiment [14] and in experiment [15] was “inactive” in each case. Also, the max activation in experiment [13] is -21.8%.

For `CCOC(=O)[C@H](CCc1ccccc1)N[C@H]1CCc2ccccc2N(CC(=O)O)C1=O`, the molecule was called inactive in experiment [1] and in [19]. Further, the Potency in experiment [2] was 21.1 µM (active); in experiment [17] it was 21.1 µM (active); in experiment [5] it was 26.6 µM (active); in experiment [10], 23.7 µM (active); in experiment [14], 10 µM (active); in experiment [16], 6.92 µM (active). For the same molecule, the Potency entry in [18], in experiment [3], in [20] and in experiment [8] was “inactive” each time.

In the case of `O=C(O)C(c1ccc(Cl)cc1)c1ccc(Cl)cc1`, the call in experiment [1], in experiment [4] and in experiment [19] was inactive. The Potency entry in [12], in [3], in experiment [20], in experiment [5], in [7] and in [8] was “inactive” throughout. Besides, the Potency entry in experiment [9], in experiment [10] and in experiment [11] was “inactive” in each case.

Turning to `O=C(O)c1cccc(N(Cc2cccnc2)c2ccc(OC(F)F)c(OC(F)F)c2)c1`, the call in experiment [1] and in [6] was inactive. Also, the Potency entry in experiment [2], in [17], in experiment [18], in [3] and in experiment [8] was “inactive” in each case. In [10], the Potency was 43.3 µM (active).

Consider `O=C(O)COC(=O)Cc1ccccc1Nc1c(Cl)cccc1Cl`, for which the molecule was called inactive in [1], in experiment [4] and in [6]. The Potency entry in [17], in [18], in experiment [3], in [5], in experiment [8] and in [9] was “inactive” in each case. The Potency result in [10], in [14], in [11] and in experiment [16] was “inactive” throughout. The max activation in experiment [13] is -0.166%.

On to `COC(=O)CSc1cc(N=c2sc(=O)n3n2CCCC3)c(F)cc1Cl`, for which the molecule was classed as inactive in [1] and in experiment [6]. Besides, the Potency entry in experiment [2], in experiment [3], in experiment [5], in [7], in experiment [8] and in experiment [9] was “inactive” in each case. In experiment [10], the Potency entry is “inactive”. Further, the Potency in experiment [11] is 63.3 µM (active).

On to `CC(C)(C)c1cc(CO)cc(C(C)(C)C)c1O`, for which the molecule was called inactive in experiment [1], in experiment [4] and in [19]. For the same molecule, the Potency result in experiment [2], in experiment [18], in [3], in experiment [5], in [8] and in experiment [9] was “inactive” each time. Moreover, the values for the Potency in [11] and in experiment [16] were 72.4 µM (active) and 25.7 µM (active), respectively.

For the molecule `N#Cc1cc2ccccc2c2ccccc12`, the result in experiment [1], in [4], in experiment [19] and in experiment [6] was inactive. Besides, the Potency result in [17], in [18], in [3], in experiment [7], in [8] and in experiment [9] was “inactive” throughout. For the same molecule, the Potency result in [11] was “inactive”. The Potency in experiment [10] was 61.4 µM (active); in experiment [16] it was 35.8 µM (active).
